The values below come from PubChem BioAssay.

Calls of active or inactive are those of the source.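 How the source made its calls, unless noted: active means inhibition above 50%, about 3 SD of the validation set; inactive means the rest.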

A short description of assay [1]: reduced mouse 2C T cell binding to pMHC/ICAM-1 vesicles – MLPCN validation set, flow cytometry, LFA-1/ICAM-1 modulator project, pilot screen (AID 2523;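 active means response below a set limit, under 55% cells CD8-positive and vesicle-bound, and CD8 cells' 90th-percentile brightness under 279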;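 on vesicle binding response: mean PE anti-B7-1 fluorescence of CD8+ cells relative to row control; 100% = QL9-loaded vesicles with DMSO vehicle in the same plate row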). Particulars: 2C mouse CD8+ T cells, at 7 µM, stronger effect = lower value; double positive events: measured here: CD8+/vesicle+ event percentage. A general note: In flow cytometry, cells or beads pass a laser one at a time.

Assay [2] addresses Integrin beta-1 (Homo sapiens) + Integrin alpha-4 (Homo sapiens) (UniProt P13612+P05556). The experiment in a line: alpha4beta1 integrin LIBS antibody binding reduction – U937 cells, HUTS-21 mAb, flow cytometry, validation set, VLA-4 allosteric modulator project, pilot screen (AID 2674).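 Further: antibody binding induced by the VLA-4 ligand LDV present at three times its Kd; 0% = LDV ligand with antibody and no compound and 100% = antibody without LDV.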 Particulars: HUTS-21 LIBS mAb binding, at 6.7 µM, stronger effect = higher value, binding induced by LDV ligand.

Assay [3] is described as follows: calorie-restriction mimetic ROS inhibitors, yeast – validation compound set, pilot screen (AID 2706;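 active means superoxide response below 65% of plate, a cut near 3 SD across the whole screen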;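 further: yeast exposed to compound for one week at 30 degrees C before staining; 100% = mean of all compound wells on the same plate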). Particulars: S. cerevisiae aging, superoxide DHE fluorescence; at 10 µM, stronger effect = lower value.
Assay [4] deals with Beta-adrenergic receptor kinase 1 (Homo sapiens) (UniProt P25098). The experiment in a line: GRK2 binders displacing RNA aptamer, biochemical, validation, human GRK2, bead flow cytometry (AID 488806;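 active means aptamer binding inhibition above 30%, about 3 SD of noise from non-fluorescent compounds; inactive means inhibition at or below 30%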). Conditions: bead-bound GRK2, FAM-aptamer displacement, at 10 µM, stronger effect = higher value.
Chain of Beta-adrenergic receptor kinase 1 (Homo sapiens) (P25098 whole entry, looked up): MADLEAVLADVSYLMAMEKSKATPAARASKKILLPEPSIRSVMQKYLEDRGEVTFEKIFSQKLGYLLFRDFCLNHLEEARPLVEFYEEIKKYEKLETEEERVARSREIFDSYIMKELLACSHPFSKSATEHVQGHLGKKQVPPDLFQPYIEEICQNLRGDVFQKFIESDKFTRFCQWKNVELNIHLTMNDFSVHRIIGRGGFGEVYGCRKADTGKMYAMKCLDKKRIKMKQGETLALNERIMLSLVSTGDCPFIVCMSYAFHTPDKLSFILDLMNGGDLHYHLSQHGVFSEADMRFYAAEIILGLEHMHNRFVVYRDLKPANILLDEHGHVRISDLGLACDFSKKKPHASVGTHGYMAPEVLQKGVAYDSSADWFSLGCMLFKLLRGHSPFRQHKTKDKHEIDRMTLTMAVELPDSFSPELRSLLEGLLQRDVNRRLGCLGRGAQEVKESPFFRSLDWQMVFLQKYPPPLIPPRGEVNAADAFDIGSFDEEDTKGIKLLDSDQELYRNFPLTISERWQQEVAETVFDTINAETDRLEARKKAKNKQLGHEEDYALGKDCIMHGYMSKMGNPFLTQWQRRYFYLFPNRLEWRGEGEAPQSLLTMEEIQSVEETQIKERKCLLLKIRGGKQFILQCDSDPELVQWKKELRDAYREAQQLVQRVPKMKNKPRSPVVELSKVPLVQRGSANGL
Assay [5] addresses Beta-2 adrenergic receptor (Homo sapiens) (UniProt P07550). The experiment in a line: agonist-induced loss of surface beta2AR – cell-based, FAP fluorogen, flow cytometry, validation set, pilot screen (AID 504459;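 active means percent response above 42, roughly 3 SD of non-fluorescent test compounds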;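 further: agonist-driven loss of surface beta2AR via internalization measured by FAP dye flow cytometry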). Particulars: Am2.2-beta2AR cells, at 10 µM, stronger effect = higher value.
Assay [6] has as its target AP-2 complex subunit beta (Homo sapiens) (UniProt P63010). The assay can be described thus: beta-arrestin/AP2 interaction blockers – biochemical, validation set, GST-AP2 beads, flow cytometry, pilot screen (AID 504541;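 active means inhibition above 54%, about 3 SD of non-fluorescent compounds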;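 further: AP2 carries R879A mutation and is captured from E. coli lysate; bead-bound FITC arrestin peptide fluorescence measuring arrestin peptide binding to AP2; 0% = DMSO wells and 100% = excess unlabeled arrestin peptide control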). Conditions: FITC arrestin peptide, at 10 µM, stronger effect = higher value, AP2 beta2 appendage fragment, R879A mutant.
Assay [7] can be described thus: cytosolic pH regulators acting via V-ATPase – S. cerevisiae, pHLuorin, HTS validation (AID 504600; in the data active means response above about 15%;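 further: plate controls were DMSO for no effect and reference compound for full effect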). Conditions: V-ATPase proton transport, at 10 µM, stronger effect = higher value.
Assay [8] relates to anti-desmoglein-3 scFv antibody binding to human DSG3. The experiment in a line: blockers of pathogenic pemphigus antibody–desmoglein-3 binding – biochemical, validation compound set, bead-based, flow cytometry, pilot screen (AID 588368;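 active means binding below the plate cutoff, the plate median minus 3 SD, with a reading above zero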;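 further: signal is the median channel fluorescence of bead-bound GFP antibody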). Conditions: Protein G beads, DSG3-Fc, scFv-GFP binding, at 10 µM, stronger effect = lower value.
A short description of assay [9]: Nile Red efflux blockade in pump-expressing yeast – validation compound set, multiplex, phenotypic, pilot screen (AID 588506;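 active means efflux inhibition above 0.42, the validation set average plus 4 SD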;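 further: Nile Red retained in cells so higher fluorescence means more efflux inhibition; 0 = negative control wells and 1 = enniatin B 25 µM full block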). Particulars: S. cerevisiae pump-expressing triplex, Nile Red efflux flow cytometry; at 10 µM; stronger effect = higher value; the pumps come from Candida albicans.
Assay [10] deals with ATP-binding cassette sub-family B member 6 (Homo sapiens) (UniProt Q9NP58). The assay can be described thus: blockers of ABCB6-driven porphyrin uptake – K562-ABCB6 cells, flow cytometry, validation set, pilot screen (AID 588550;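 active means inhibition above the screen-wide mean plus 3 SD, about 51%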;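 further: 0% = DMSO wells and 100% = benzethonium chloride 70 µM positive control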). Conditions: K562-ABCB6 porphyrin accumulation, 1 h, at 10 µM, stronger effect = higher value.
Chain of ATP-binding cassette sub-family B member 6 (Homo sapiens) (Q9NP58 whole entry, looked up): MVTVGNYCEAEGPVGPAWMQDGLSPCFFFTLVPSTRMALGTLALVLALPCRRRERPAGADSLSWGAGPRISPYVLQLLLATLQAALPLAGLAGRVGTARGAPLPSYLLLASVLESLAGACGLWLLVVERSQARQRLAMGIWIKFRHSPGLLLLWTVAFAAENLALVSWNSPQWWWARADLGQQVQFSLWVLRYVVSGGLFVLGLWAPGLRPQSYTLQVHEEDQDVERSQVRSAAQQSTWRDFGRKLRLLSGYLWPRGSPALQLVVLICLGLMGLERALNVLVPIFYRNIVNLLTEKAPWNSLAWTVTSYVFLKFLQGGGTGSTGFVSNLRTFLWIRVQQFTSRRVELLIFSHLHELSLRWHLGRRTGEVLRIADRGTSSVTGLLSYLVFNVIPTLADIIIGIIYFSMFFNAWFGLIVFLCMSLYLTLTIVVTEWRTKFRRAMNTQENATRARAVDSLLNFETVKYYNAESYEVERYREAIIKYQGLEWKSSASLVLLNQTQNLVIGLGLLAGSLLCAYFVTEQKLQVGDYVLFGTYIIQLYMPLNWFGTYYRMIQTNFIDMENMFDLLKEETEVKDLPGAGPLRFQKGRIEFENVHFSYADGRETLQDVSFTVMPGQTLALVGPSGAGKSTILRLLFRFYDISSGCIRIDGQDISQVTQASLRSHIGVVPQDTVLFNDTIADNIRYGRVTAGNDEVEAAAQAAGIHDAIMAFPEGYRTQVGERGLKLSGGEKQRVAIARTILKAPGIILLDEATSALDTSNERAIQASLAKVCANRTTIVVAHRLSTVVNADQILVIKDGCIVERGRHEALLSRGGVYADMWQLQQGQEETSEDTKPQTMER
Assay [11] can be described thus: AML differentiation inducers, ER-HoxA9 marrow cells – cell-based, GFP/MAC1 double positive, flow cytometry, validation set, primary screen (AID 588685;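 active means differentiation response of at least 50%, scaled between solvent and reference control, from cells with both markers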;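 further: compound exposure lasts four days before antibody staining and flow analysis; 0% = DMSO wells and 100% = 5 µM fulvestrant positive control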). Conditions: stronger effect = higher value, normalized: vehicle 0, fulvestrant 100.

Chain of Integrin beta-1 (Homo sapiens) + Integrin alpha-4 (Homo sapiens) (P05556 whole entry, looked up): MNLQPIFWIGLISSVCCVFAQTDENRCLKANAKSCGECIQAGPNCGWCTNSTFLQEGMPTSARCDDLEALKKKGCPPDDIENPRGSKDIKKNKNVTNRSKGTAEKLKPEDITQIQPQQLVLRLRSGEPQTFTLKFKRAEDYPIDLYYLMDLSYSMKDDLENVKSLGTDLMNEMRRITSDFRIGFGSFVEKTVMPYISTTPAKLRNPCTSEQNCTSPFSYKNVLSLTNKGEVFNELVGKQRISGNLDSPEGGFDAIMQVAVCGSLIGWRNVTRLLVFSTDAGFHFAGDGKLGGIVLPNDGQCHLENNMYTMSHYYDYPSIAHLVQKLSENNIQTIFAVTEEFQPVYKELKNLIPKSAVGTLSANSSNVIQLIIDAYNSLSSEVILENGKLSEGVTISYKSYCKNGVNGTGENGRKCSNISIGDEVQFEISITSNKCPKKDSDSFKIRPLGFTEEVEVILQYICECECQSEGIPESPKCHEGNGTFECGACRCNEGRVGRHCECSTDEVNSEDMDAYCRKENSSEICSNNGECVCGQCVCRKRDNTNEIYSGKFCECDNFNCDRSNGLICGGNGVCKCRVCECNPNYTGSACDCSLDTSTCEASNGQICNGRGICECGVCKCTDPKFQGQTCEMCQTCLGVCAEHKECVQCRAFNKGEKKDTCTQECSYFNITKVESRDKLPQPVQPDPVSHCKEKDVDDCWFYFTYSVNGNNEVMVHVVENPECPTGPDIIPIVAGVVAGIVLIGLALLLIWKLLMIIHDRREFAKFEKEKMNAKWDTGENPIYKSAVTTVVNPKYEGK
Chain of Integrin beta-1 (Homo sapiens) + Integrin alpha-4 (Homo sapiens) (P13612 whole entry, looked up): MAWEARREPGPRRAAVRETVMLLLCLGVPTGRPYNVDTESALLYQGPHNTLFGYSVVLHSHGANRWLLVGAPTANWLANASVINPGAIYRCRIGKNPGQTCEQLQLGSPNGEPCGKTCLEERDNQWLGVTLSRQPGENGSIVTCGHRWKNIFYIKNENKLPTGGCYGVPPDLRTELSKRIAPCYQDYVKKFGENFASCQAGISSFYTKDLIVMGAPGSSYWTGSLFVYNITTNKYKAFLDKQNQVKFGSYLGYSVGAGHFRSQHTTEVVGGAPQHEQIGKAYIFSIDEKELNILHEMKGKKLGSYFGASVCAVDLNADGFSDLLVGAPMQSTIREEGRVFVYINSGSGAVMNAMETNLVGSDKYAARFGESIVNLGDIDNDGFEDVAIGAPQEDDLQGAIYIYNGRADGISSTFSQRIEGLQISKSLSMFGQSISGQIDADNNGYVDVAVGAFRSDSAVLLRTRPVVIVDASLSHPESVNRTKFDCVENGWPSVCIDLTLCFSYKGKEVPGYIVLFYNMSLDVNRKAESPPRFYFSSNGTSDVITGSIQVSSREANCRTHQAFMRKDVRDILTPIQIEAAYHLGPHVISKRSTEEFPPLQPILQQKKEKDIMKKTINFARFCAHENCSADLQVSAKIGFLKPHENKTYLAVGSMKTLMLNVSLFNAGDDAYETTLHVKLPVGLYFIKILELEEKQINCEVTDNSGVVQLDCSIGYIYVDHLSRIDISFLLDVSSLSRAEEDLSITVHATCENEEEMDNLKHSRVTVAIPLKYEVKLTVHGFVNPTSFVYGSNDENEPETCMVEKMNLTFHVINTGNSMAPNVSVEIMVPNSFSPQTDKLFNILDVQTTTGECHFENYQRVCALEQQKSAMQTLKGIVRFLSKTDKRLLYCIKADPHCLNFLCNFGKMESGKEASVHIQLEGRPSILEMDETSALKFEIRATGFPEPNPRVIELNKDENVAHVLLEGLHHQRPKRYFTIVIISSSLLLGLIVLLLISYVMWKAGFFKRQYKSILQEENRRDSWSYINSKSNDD
Chain of Beta-2 adrenergic receptor (Homo sapiens) (P07550 whole entry, looked up): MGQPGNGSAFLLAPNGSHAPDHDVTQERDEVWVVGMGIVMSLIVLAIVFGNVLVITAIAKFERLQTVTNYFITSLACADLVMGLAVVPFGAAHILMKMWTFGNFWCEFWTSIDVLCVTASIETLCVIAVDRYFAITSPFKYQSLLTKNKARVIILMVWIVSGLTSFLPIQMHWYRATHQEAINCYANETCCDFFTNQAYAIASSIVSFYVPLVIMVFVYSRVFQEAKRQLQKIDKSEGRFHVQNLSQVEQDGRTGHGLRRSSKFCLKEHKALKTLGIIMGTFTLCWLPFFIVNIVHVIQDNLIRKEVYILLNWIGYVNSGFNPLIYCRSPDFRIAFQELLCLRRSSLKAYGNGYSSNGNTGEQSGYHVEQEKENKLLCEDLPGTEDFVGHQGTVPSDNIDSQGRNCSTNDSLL
Chain of AP-2 complex subunit beta (Homo sapiens) (P63010 whole entry, looked up, the tested form may be a part, one chain of several): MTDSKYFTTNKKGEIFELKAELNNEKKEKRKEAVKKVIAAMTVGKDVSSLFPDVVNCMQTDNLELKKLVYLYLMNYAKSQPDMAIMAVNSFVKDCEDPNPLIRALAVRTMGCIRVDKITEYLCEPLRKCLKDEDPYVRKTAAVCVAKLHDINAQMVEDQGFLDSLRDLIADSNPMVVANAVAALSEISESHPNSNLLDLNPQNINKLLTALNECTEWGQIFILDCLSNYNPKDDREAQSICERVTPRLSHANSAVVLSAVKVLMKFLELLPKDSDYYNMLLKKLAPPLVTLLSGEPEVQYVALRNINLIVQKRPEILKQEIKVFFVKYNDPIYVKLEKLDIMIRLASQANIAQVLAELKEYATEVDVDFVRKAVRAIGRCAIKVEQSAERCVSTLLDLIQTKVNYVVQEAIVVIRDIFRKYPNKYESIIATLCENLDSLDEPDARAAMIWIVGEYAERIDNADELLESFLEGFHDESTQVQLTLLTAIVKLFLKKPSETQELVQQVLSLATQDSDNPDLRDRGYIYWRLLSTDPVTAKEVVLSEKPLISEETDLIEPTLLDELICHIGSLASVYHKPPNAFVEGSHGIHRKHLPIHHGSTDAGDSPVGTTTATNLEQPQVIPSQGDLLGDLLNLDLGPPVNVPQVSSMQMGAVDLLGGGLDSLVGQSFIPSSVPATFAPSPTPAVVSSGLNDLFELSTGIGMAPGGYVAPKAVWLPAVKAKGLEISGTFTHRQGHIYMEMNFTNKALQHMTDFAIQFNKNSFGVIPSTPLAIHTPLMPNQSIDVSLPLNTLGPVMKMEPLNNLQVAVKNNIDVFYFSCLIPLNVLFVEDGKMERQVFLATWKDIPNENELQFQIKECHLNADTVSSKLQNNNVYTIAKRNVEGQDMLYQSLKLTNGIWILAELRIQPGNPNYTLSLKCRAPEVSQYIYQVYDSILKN

For orientation: inhibition means the change of the read-out against control, counted positive when it falls. As to `COC(=O)c1cc(-c2c(C)oc3cc(OC)ccc3c2=O)c(C)o1`, the double positive events in assay [1] worked out at 59.2%. The vesicle binding response in assay [1] is 199% (inactive). Moreover, the inhibition was 2.3% (inactive) in assay [2], 2.24% (inactive) in assay [6] and 8% (inactive) in [10]. Also, the superoxide response (% of plate) in assay [3] was 96.8% (inactive). Besides, the aptamer binding inhibition in assay [4] is 1% (inactive). For the same molecule, the response in assay [5] is 7.03% (inactive); in assay [7], 1.93% (inactive). Also, the binding (% of control) in assay [8] was 105% (inactive). The efflux inhibition (fraction of control) in assay [9] is -0.1 (inactive). In addition, the differentiation response in assay [11] was 18.4% (inactive).

In the case of `CC(C)CC(=O)N(Cc1ccc(F)cc1)C1CCS(=O)(=O)C1` (centres undefined), the double positive events in assay [1] was determined as 61.8%. The vesicle binding response in assay [1] was 204% (inactive). Besides, the results for the inhibition in [2], in [6] and in assay [10] were 0.25% (inactive), 1.93% (inactive) and 19% (inactive), respectively. For the same molecule, the superoxide response (% of plate) in assay [3] was 114% (inactive). Also, the aptamer binding inhibition in [4] is 2% (inactive). In addition, the response in [5] is 22.9% (inactive); in [7] it was 3.28% (inactive). The binding (% of control) in assay [8] is 102% (inactive). In assay [9], the efflux inhibition (fraction of control) is 0.91 (active). For the same molecule, the differentiation response in assay [11] was -8.96% (inactive).

Molecule `CC(=O)OCC(OC(C)=O)C(OC(C)=O)C(OC(C)=O)C(=O)Nc1cccc(C)c1` (centres undefined) came in with a double positive events in assay [1] of 59.9%. For the same molecule, the vesicle binding response in assay [1] was 153% (inactive). Further, the inhibition in [2] is -4.52% (inactive); in assay [6] it was -4.4% (inactive); in [10], 2% (inactive). In addition, in assay [3], the superoxide response (% of plate) was 110% (inactive). Besides, the aptamer binding inhibition in assay [4] is 3% (inactive). In addition, the response is 4.29% (inactive) in assay [5] and 1.1% (inactive) in assay [7]. Further, the binding (% of control) in assay [8] is 97% (inactive). The efflux inhibition (fraction of control) in assay [9] is -0.1 (inactive). Also, the differentiation response in assay [11] was -10.4% (inactive).

`COc1ccc(-c2c(NC(=O)c3ccco3)n(C)c3ccccc3c2=O)cc1` came in with a double positive events in assay [1] of 58.6%. In assay [1], the vesicle binding response was 125% (inactive). The figures for the inhibition in assay [2], in [6] and in assay [10] were -1.09% (inactive), -5.24% (inactive) and -2% (inactive), respectively. The superoxide response (% of plate) in assay [3] is 102% (inactive). For the same molecule, the aptamer binding inhibition in [4] is 3% (inactive). Moreover, the response in assay [5] is 5.47% (inactive); in assay [7] it was -3.79% (inactive). In assay [8], the binding (% of control) was 99.6% (inactive). Moreover, the efflux inhibition (fraction of control) in assay [9] was -0.37 (inactive). In assay [11], the differentiation response was -7.5% (inactive).

In the case of `COc1cc([C@@H]2c3cc4c(cc3[C@H](O)[C@H]3COC(=O)[C@H]23)OCO4)cc(OC)c1OC`, in assay [1], the double positive events stood at 63.2%. For the same molecule, in assay [1], the vesicle binding response was 180% (inactive). The inhibition is 38.9% (inactive) in [2], -1.6% (inactive) in assay [6] and 7% (inactive) in assay [10]. Besides, in assay [3], the superoxide response (% of plate) is 99.1% (inactive). Further, in [4], the aptamer binding inhibition is 7% (inactive). Further, the values for the response in [5] and in assay [7] were 22.7% (inactive) and 21% (active), respectively. Further, the binding (% of control) in assay [8] was 102% (inactive). The efflux inhibition (fraction of control) in assay [9] is -0.13 (inactive). Besides, the differentiation response in assay [11] is -0.06% (inactive).

In turn, `COc1cc2ccc(=O)oc2c(O)c1OCC=C(C)C` returned a double positive events in assay [1] of 63.7%. The vesicle binding response in assay [1] is 190% (inactive). The inhibition is -12.9% (inactive) in assay [2], -0.67% (inactive) in assay [6] and 10% (inactive) in [10]. Besides, the superoxide response (% of plate) in [3] is 102% (inactive). For the same molecule, the aptamer binding inhibition in [4] is -1% (inactive). Also, the response in [5] is -9.13% (inactive); in assay [7], -0.32% (inactive). The binding (% of control) in [8] was 98.2% (inactive). For the same molecule, the efflux inhibition (fraction of control) in assay [9] was 0.05 (inactive). The differentiation response in [11] is 7.09% (inactive).

`COc1ccc(/C=C2\CCn3c2nc2cc(C(=O)O)ccc2c3=O)cc1OC` had a double positive events in assay [1] of 60.5%. The vesicle binding response in assay [1] was 178% (inactive). The figures for the inhibition in [2], in [6] and in assay [10] were 5.61% (inactive), -3.78% (inactive) and 2% (inactive), respectively. The superoxide response (% of plate) in assay [3] was 108% (inactive). For the same molecule, the aptamer binding inhibition in assay [4] was 1% (inactive). Moreover, the response is 7.98% (inactive) in assay [5] and 0.13% (inactive) in assay [7]. The binding (% of control) in [8] was 102% (inactive). In addition, in assay [9], the efflux inhibition (fraction of control) is 0 (inactive). Besides, the differentiation response in assay [11] was -8.96% (inactive).

The molecule `Cn1c(=O)c2c(nc(SCCN3CCCCC3)n2C)n(C)c1=O` had a double positive events in assay [1] of 61.5%. Further, in assay [1], the vesicle binding response was 176% (inactive). For the same molecule, the inhibition in assay [2] is -0.27% (inactive); in assay [6], -6.3% (inactive); in assay [10], -2% (inactive). In assay [3], the superoxide response (% of plate) is 85.5% (inactive). For the same molecule, the aptamer binding inhibition in [4] is -3% (inactive). The response is -25.4% (inactive) in assay [5] and 1.6% (inactive) in assay [7]. Moreover, the binding (% of control) in assay [8] is 110% (inactive). For the same molecule, the efflux inhibition (fraction of control) in assay [9] was -0.13 (inactive). The differentiation response in assay [11] was -11.9% (inactive).

Take `CCSc1nc(O)c(C2OC(=O)c3c2ccc(OC)c3OC)c(=O)n1CC` (centres undefined): the double positive events in [1] was 69.4%. Also, the vesicle binding response in [1] is 289% (inactive). Further, the figures for the inhibition in [2], in assay [6] and in assay [10] were -1.79% (inactive), -2.62% (inactive) and 109% (active), respectively. Further, the superoxide response (% of plate) in assay [3] was 86.4% (inactive). The aptamer binding inhibition in assay [4] is 2% (inactive). Further, the figures for the response in [5] and in [7] were 15.5% (inactive) and -1.36% (inactive), respectively. The binding (% of control) in assay [8] is 101% (inactive). Besides, the efflux inhibition (fraction of control) in assay [9] was 0.12 (inactive). Besides, the differentiation response in [11] was 20% (inactive).

In [1], `CC(=O)C1=C(NC(=O)c2ccc(C(F)(F)F)cc2)C[C@@H]2[C@H]1C2(C)C` showed a double positive events of 60%. The vesicle binding response in assay [1] is 129% (inactive). Also, the results for the inhibition in assay [2], in assay [6] and in assay [10] were -3.77% (inactive), 6.52% (inactive) and -1% (inactive), respectively. In addition, in assay [3], the superoxide response (% of plate) was 99% (inactive). Also, the aptamer binding inhibition in assay [4] was 3% (inactive). In addition, the results for the response in assay [5] and in [7] were 0.35% (inactive) and -6.14% (inactive), respectively. The binding (% of control) in [8] is 101% (inactive). In addition, the efflux inhibition (fraction of control) in assay [9] is 0.28 (inactive). In addition, the differentiation response in assay [11] was -17.7% (inactive).

The molecule `COc1ccc(C(=O)C2CCCCC2=O)cc1` (centres undefined) returned a double positive events in assay [1] of 67.8%. Besides, in assay [1], the vesicle binding response was 193% (inactive). In addition, the inhibition is 9.1% (inactive) in [2], 2.47% (inactive) in [6] and 16% (inactive) in [10]. Besides, the superoxide response (% of plate) in assay [3] is 100% (inactive). The aptamer binding inhibition in assay [4] is 0% (inactive). Moreover, the response in assay [5] is 15.9% (inactive); in assay [7], -6% (inactive). Besides, in assay [8], the binding (% of control) is 101% (inactive). Besides, in assay [9], the efflux inhibition (fraction of control) was 0.04 (inactive). Also, the differentiation response in assay [11] was -7.94% (inactive).

In turn, `COc1cc(OC)c(C(=O)CCCN2CCCC2)c(OC)c1` showed a double positive events in assay [1] of 65.4%. Also, the vesicle binding response in assay [1] was 214% (inactive). Also, the figures for the inhibition in assay [2], in assay [6] and in assay [10] were -3.24% (inactive), 1.36% (inactive) and 10% (inactive), respectively. Moreover, the superoxide response (% of plate) in [3] is 97.6% (inactive). Also, the aptamer binding inhibition in assay [4] is 4% (inactive). In addition, the values for the response in assay [5] and in assay [7] were -11.1% (inactive) and 1.8% (inactive), respectively. Besides, in assay [8], the binding (% of control) was 109% (inactive). The efflux inhibition (fraction of control) in assay [9] was 0.19 (inactive). Further, in assay [11], the differentiation response was -8.19% (inactive).
